Screens: PubChem BioAssay, several laboratories
PostGolgi yeast – growth inhibition of a yeast mutant, post-Golgi transport screen | inhibition, % at 10 µM | post-Golgi transport phenotypic cell assay | 98,000 tested, 0.9% active;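 note: yeast cells grown in 1536-well plates; yeast grown about 18 h at 30C before absorbance read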
CYP2C9 inh – human CYP2C9 inhibition; inhibition, % at 5 µM; CYP2C9 Supersomes, luciferin-H conversion, luminescence; P11712; 96,000 tested, 20% active;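 active = blocking of liver enzyme CYP2C9 beyond about 50% at 5 µM, limit read from the data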
PostGolgi ctrl – inhibits growth of the yeast control strain | efflux-deficient yeast background strain, growth absorbance A615, 16 h | inhibition, % at 10 µM | 98,000 tested, 5% active | AID 738
CYP2C19 inhib – human CYP2C19 inhibition; inhibition, % at 5 µM; P33261; 96,000 tested, 21% active; AID 778; CYP2C19 Supersomes, luciferin-H EGE luminescence, 30 min;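 active = CYP2C19 inhibition above a set limit at 5 µM in the primary screen, cut at about 50% in these data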;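 note: plate controls were negative control wells for no effect and 2.5 mM tranylcypromine positive control for full effect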
Target sequence (P33261 whole entry, looked up): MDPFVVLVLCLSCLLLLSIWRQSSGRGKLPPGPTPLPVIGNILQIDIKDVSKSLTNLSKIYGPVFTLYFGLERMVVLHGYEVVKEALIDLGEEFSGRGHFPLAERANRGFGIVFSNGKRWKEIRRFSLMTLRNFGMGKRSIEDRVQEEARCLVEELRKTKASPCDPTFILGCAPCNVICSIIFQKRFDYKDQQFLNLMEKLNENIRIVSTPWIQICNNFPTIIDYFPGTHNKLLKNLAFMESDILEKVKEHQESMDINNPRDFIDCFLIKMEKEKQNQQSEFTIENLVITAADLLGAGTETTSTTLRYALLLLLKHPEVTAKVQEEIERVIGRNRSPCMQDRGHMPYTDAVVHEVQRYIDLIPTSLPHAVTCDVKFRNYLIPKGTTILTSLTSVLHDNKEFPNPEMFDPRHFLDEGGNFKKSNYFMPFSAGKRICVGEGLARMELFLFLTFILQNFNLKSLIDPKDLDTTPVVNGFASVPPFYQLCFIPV
CYP2C9 activ – activators of human CYP2C9; recombinant CYP2C9, luciferin-H conversion, luminescence; active compounds read high; factor 1 = untreated enzyme, 0 = blocked; activation factor at 5 µM; P11712; AID 1024; 96,000 tested, 1.4% active;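 active = activation factor of 2 or more for CYP2C9 at a 5 µM dose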;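 note: 0 = sulfaphenazole-blocked wells and 1 = vehicle-only wells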
CYP2C19 activ – cytochrome P450 2C19 (human) activation. P33261. recombinant CYP2C19, luciferin-H EGE luminescence; active compounds read high; 0 = fully inhibited enzyme, 1 = untreated enzyme. activation factor at 5 µM. 96,000 tested, under 10 active. AID 1025;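 active = activation factor of at least 2 at 5 µM in the primary screen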;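 note: 0 = wells with 2.5 mM tranylcypromine and 1 = vehicle-only wells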
Active calls of the source: *; nt = no result given. Hits are enriched below; roughly 32% of the tested compounds scored in any of these assays. Cut-off read from the data, not from the text of the source, unless noted: active = inhibition above about 30%; inactive = the rest.

SMILES	PostGolgi yeast	CYP2C9 inh	PostGolgi ctrl	CYP2C19 inhib	CYP2C9 activ	CYP2C19 activ
CCC1(CC)NC(=O)NC1=O	22	-7	26	-13	1.1	1.1
CCOC(=O)C1C(=O)OC(C)(C)C1C(C)C(=O)c1ccc(OC)cc1 (configuration not stated)	12	5	6	6	0.9	0.9
COc1ccc2ccccc2c1C1CC(=O)N2CN(C)CSC2=C1C#N (configuration not stated)	0	46	-7	9	0.5	0.9
COc1ccccc1N=c1sc2ccccc2n1C	-2	42	7	77*	0.6	0.2
CC(C)NS(=O)(=O)c1ccc(OCC(=O)NCC2CCCO2)c(Cl)c1 (configuration not stated)	4	66*	-10	67*	0.3	0.3
COc1ccc(NCc2n[nH]nc2-c2ccccc2)cc1Cl	-1	86*	25	97*	0.1	0
CSc1nc(C)c(C(=O)Nc2ccccc2)c(C)c1C#N	0	33	15	73*	0.7	0.3
CCCNS(=O)(=O)c1ccc(Oc2ncc(C(F)(F)F)cc2Cl)cc1	1	67*	12	87*	0.3	0.1
CCOCCCNC(=O)Cc1c(C(=O)O)[nH]c2ccc(Cl)cc12	9	nt	8	nt	nt	nt
CCOc1ccc(NC(=O)Nc2cc(C)ccc2F)cc1	-6	14	7	75*	0.9	0.3
CCC(CO)NC(=O)c1cccc(S(=O)(=O)N2c3ccccc3CC2C)c1 (configuration not stated)	1	14	9	73*	0.9	0.3
CCCn1c(SCC(=O)NC(C)C23CC4CC(CC(C4)C2)C3)n[nH]c1=O (configuration not stated)	-2	-12	38*	0	1.1	1
COc1ccc(Cl)cc1NC(=O)CN(c1ccccc1)S(=O)(=O)N(C)C	5	-35	26	81*	1.4	0.2
C[N+]1(CCOc2ccc([N+](=O)[O-])cc2)CCOCC1	-1	-9	10	-13	1.1	1.1
Cc1csc(NC(=O)C2CCC(C)(C(=O)O)C2(C)C)n1 (configuration not stated)	-4	-5	3	-5	1	1.1
C=CCn1c(C)cc(C(=O)COC(=O)C2CC(=O)N(Cc3ccccc3)C2)c1C (configuration not stated)	-3	-52	-5	7	1.5	0.9
C=CCOc1c(OC)cc(Cl)cc1C1NC(=O)NC(C)=C1C(C)=O (configuration not stated)	-5	-6	-4	-3	1.1	1
Cc1nc([N+](=O)[O-])c(Br)n1CC(=O)c1ccc2ccccc2c1	9	76*	10	54*	0.2	0.5
O=C(NCc1cccnc1)c1ccc(Cl)c(Cl)c1	11	11	2	75*	0.9	0.3
CCc1ccccc1NC(=O)CSc1nnc([C@@H](N)Cc2ccccc2)o1	1	nt	6	nt	nt	nt
O=C(c1cnsn1)N1CCN(c2ccccn2)CC1	-3	-65	10	27	1.7	0.7
CCCc1cc(Nc2cccc(OC)c2)n2ncnc2n1	19	34	10	55*	0.7	0.4
COc1cc(OC)cc(C(=O)N2CCN(c3ncccn3)CC2)c1	9	31	-1	44	0.7	0.6
O=c1cc(N2CCCCC2)c(-c2ccccc2)nn1Cc1ccc(Cl)cc1Cl	2	31	28	32	0.7	0.7
O=C(Nc1ccc(S(=O)(=O)N2CCN(c3ccccc3)CC2)cc1)c1cccs1	-4	2	25	1	1	1
SMILES	PostGolgi yeast	CYP2C9 inh	PostGolgi ctrl	CYP2C19 inhib	CYP2C9 activ	CYP2C19 activ
CCOc1ccccc1CNC(=O)C1CCN(C(=O)c2sccc2-n2cccc2)CC1	-1	-8	3	84*	1.1	0.2
COc1ccc(-c2nc(C#N)c(NC(C)c3ccccc3)o2)cc1OC (configuration not stated)	11	53*	8	40	0.5	0.6
Fc1ccc(N2CCN(C(c3cccs3)c3nnnn3C3CCCC3)CC2)cc1 (configuration not stated)	11	98*	36*	96*	0	0
Cc1cc(C)cc(N=c2c([N+](=O)[O-])nn(-c3cccc(Cl)c3)n2O)c1	6	22	28	25	0.8	0.7
COc1ccc(C(=O)C(OC(=O)CNC(=O)c2ccco2)c2ccccc2)cc1 (configuration not stated)	-1	19	-5	46	0.8	0.5
COc1ccc(S(=O)(=O)N2CCN(CC(=O)Nc3ccc(C)c(F)c3)CC2)cc1	2	-18	-1	82*	1.2	0.2
O=C(c1cccc2ccccc12)N1CCC(N2CCN(c3ccccc3)CC2)CC1	-4	0	22	16	1	0.8
CCN(CC)S(=O)(=O)c1ccc2oc(SCC(=O)NCc3ccccc3)nc2c1	1	90*	11	97*	0.1	0
CCOC(=O)C1CCN(CC(=O)Nc2cc(C)nn2-c2nc3ccccc3s2)CC1	0	49	13	5	0.5	0.9
Cc1cc(Oc2ccccc2)nc(SCC(=O)Nc2ccccc2)n1	-10	16	7	29	0.8	0.7
Cc1noc(NS(=O)(=O)c2ccc(NC(=O)CSc3nc4ccccc4s3)cc2)c1C	-3	-14	33*	-20	1.1	1.2
CSc1cccc(NC(=O)CN(c2ccc(C)cc2C)S(C)(=O)=O)c1	-14	62*	8	95*	0.4	0.1
CCCCOc1ccc(C(=O)NCC(=O)OC2CCOC2=O)cc1 (configuration not stated)	9	-11	9	-16	1.1	1.2
Cc1ccc(SC(=O)COc2ccccc2C)cc1	0	12	-4	9	0.9	0.9
O=C1CCCC2=C1C(c1ccccc1)CC(=O)N2c1ccccc1 (configuration not stated)	-2	6	35*	78*	0.9	0.2
C=Cn1nc(C)c2ccccc2c1=O	12	-15	-2	-7	1.2	1.1
Cc1ccccc1Cn1c(=O)n(CCC(=O)NCc2ccc3c(c2)OCO3)c(=O)c2ccccc21	-2	34	-3	32	0.7	0.7
O=C(c1ccccc1)c1ccccc1N/C=C/c1nnnn1-c1ccccc1	-1	46	35*	73*	0.5	0.3
COc1cccc(-c2nnc(SCC(=O)N3CCCc4ccccc43)o2)c1	7	36	4	95*	0.6	0.1
Cn1c(CCCCCN)nc2ccccc21	-3	63*	-2	23	0.4	0.8
CC(=O)NC1C(c2nc3ccccc3s2)=C(c2ccccc2)C(=O)N1c1ccc(C)cc1 (configuration not stated)	64*	28	14	42	0.7	0.6
Cc1nccc(-c2ccc(-n3cnc4ccccc43)cc2)n1	-10	10	-3	17	0.9	0.8
CCCCC(=O)NC(c1ccco1)c1c(O)ccc2ccccc12 (configuration not stated)	0	70*	0	49	0.3	0.5
COc1ccc(NC(=O)CSc2nccc(C)n2)cc1	-10	-4	19	51*	1	0.5
CS(=O)(=O)Nc1ccc(Cc2ccc(NS(C)(=O)=O)cc2)cc1	9	52*	-3	26	0.5	0.7
CCC(C)(C)n1nnnc1C(c1cccnc1)N1CCCc2ccccc21 (configuration not stated)	-1	35	11	33	0.7	0.7
